Compound activity from PubChem.
An excerpt weighted towards active compounds, which were near 19% of everything screened.
TDP1 cell CPT – DT40-hTDP1 cell growth loss with CPT; chicken DT40 Tdp1-/-;hTDP1 cells + 20 nM CPT, ATP luminescence, 48 h; Potency, µM (doses to about 46.2 µM), without a hit: at the top dose activity change, negative = growth inhibition, hits mostly inhibitors; actives 12% (n = 420,000); AID 686979; further: potency means the concentration at half of the fitted maximal effect; nearly all actives have a fitted effect of over 55% in size
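Cell growth measured by CellTiter-Glo luminescence after a minimum 48 h, 37 C compound exposure with 20 nM CPT in Tdp1-knockout DT40 cells stably expressing hTDP1, seeded 400/well; qHTS titration format.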
HT1080 IDH1KD tx – kills HT-1080 cells with IDH1 knockdown | HT-1080 IDH1 knockdown viability, ATP luminescence, 48 h | Potency, µM (highest dose often 46.1 µM), inactives show at the highest dose activity, negative = toxicity, usual class: cytotoxic | actives 2% (n = 360,000);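 further: potency means the concentration at half of the fitted maximal effect; 0% = DMSO wells and -100% = cell-free medium wells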
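Cytotoxicity counter-line: IDH1KD HT-1080, 48 h, CellTiter-Glo. Curves classed by r2, magnitude and activity.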
TDP1 cell noCPT – qHTS for Inhibitors of human tyrosyl-DNA phosphodiesterase 1 (TDP1): qHTS in cells in absence of CPT | Potency, µM (highest dose often 46.2 µM), for inactives: at the top dose activity change, negative = growth inhibition, hits mostly inhibitors | DT40 Tdp1-/- hTDP1 cells, no CPT, ATP luminescence, 48 h | actives 15% (n = 420,000); further: potency means the concentration at half of the fitted maximal effect; nearly all actives have a fitted effect of over 55% in size
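Growth kinetics read by CellTiter-Glo luminescence after ≥48 hr at 37 °C. Cells: DT40 Tdp1-/- stably carrying human TDP1, 400 per well, compound exposure in the absence of CPT (DMSO vehicle).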
HT1080NT lethal – kills 2HG-producing HT-1080-NT fibrosarcoma cells | actives 1.6% (n = 360,000) | AID 686970 | HT-1080-NT fibrosarcoma viability, CellTiter-Glo ATP luminescence, 48 h | Potency, µM (series often up to 46.1 µM), for inactives: at the highest dose activity, negative = less viability, most hits filed as cytotoxic;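 further: NT is the 2HG producing partner of a matched IDH1 knockdown line; potency means the concentration at half of the fitted maximal effect; 0% = DMSO-treated cells and -100% = media-only wells without cells; nearly all actives have a fitted effect of over 55% in size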
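Read-out is CellTiter-Glo luminescence after 10 minutes at room temperature, following 48 hours' compound treatment of HT-1080-NT cells (750 cells/well, RPMI, 5% FBS, 37 degrees C).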
IL-1B inflam inh – inhibitors of inflammasome signaling (IL-1 beta secretion). THP-1 LPS/ATP IL-1B secretion, AlphaLISA, 16 h; hits give low values. activity change, % at 57.5 µM. actives 4.7% (n = 360,000); in the data active means activity change below about -50%; inconclusive means mostly about -30% to -49%
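THP-1 cells pretreated 1 hr with compounds (up to 57.5 uM final), then stimulated with LPS (250 ng/mL final) plus ATP (1.25 mM final); secreted IL-1B measured by AlphaLISA after 16 hr, decreased signal indicating inhibition.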
Numbers without * were called inactive; ? = inconclusive; nt = no result shown; [ ] = another dose, or the depositor's remark. Unless noted, the call rests on the fitted dose curve; in most records, active means well fitted curve in the direction sought with a large enough effect; inconclusive means small, poorly fitted or top-dose-only effect, or another doubt; inactive means no such curve, though single readings can be large; an effect the other way counts as inactive or inconclusive. Unless noted, on the % scale 0 is the no-effect control and ±100 the full control effect.

SMILES	TDP1 cell CPT	HT1080 IDH1KD tx	TDP1 cell noCPT	HT1080NT lethal	IL-1B inflam inh
O=c1onc(-c2ccc(Cl)cc2)n1Cc1ccc(F)cc1	-1%	2%	-5%	5%	0
COc1ccc(S(=O)(=O)N(C)CC(=O)NCCCN2CCOCC2)cc1C	?	23%	-26%	10%	25
COc1ccccc1NS(=O)(=O)c1cc(NC(=O)C(C)C)ccc1N1CCCCC1	?	1%	?	1%	-5
COCCNc1ncnc2ccc(-c3cccc(OC)c3)cc12	?	nt	23µM*	nt	nt
CC1(C)S[C@@H]2[C@H](NC(=O)C(C(=O)O)c3ccsc3)C(=O)N2[C@H]1C(=O)O (stereo partly specified)	4%	nt	-11%	nt	nt
COC(=O)c1cc(S(=O)(=O)Nc2cccc(OC)c2)cn1C	?	-6%	23µM*	17%	1
Cc1coc2cc3oc(=O)c(CCC(=O)NCCCn4ccnc4)c(C)c3cc12	?	5%	?	5%	-18
COc1cccc(C(=O)COC(=O)COc2c(C)cc(C)cc2C)c1	-6%	10%	2%	?	5
CN(C)C(=O)CCc1ccc2c3c([nH]c2c1)[C@]1(C)[C@@H](C(=O)N2CCOCC2)C[C@H](CC(=O)NCCC2=CCCCC2)C(=O)N1CC3	-10%	9%	-25%	4%	-17
CCc1nnc(NC(=O)CSc2nnc(C3CC3)n2C)s1	0%	1%	-16%	-2%	5
COc1ccccc1NS(=O)(=O)c1cc(NC(=O)c2cccs2)ccc1N1CCCC1	5.8µM*	1%	9.2µM*	4%	0
CC(=O)N1Cc2cc(C(=O)NCC(F)(F)F)nc(-c3cccc(-c4cccnc4)c3)c2[C@H]1CCO	-20%	16%	-19%	-4%	-10
C/C(=N\NC(=O)c1c(-c2ccccc2Cl)noc1C)c1cccc(NC(=O)C(C)C)c1	?	12%	23µM*	5%	-13
Cc1ccc(NC(=O)CN2C(=O)c3ccccc3Sc3ncccc32)c(C)c1	23µM*	nt	23µM*	nt	nt
O=C(CNC(=O)c1ccccc1)OCC(=O)c1ccccc1	0%	nt	?	nt	nt
CC1COCC(C)N1C1=C(Cl)C(=O)c2ccccc2C1=O (stereo unspecified)	0.65µM*	18µM*	1.5µM*	-26%	?
O=C(NCC(=O)N1CCN(c2ccccc2O)CC1)c1ccc2c(c1)OCO2	-11%	-1%	4%	-4%	?
COc1ccc(Oc2nc3c(C)cccn3c(=O)c2/C=C(\C#N)C(N)=O)cc1	?	?	1.8µM*	?	23
COc1ccc(/C=N/n2cnnc2SCc2ccccc2)cc1	?	-12%	21µM*	-17%	-20
CCc1nc2ccc(C(=O)NCCc3ccccn3)cn2c1N(C)Cc1cccs1	?	15%	18µM*	8%	-21
CCc1ccc(N2CC(C(=O)Nc3ccc(S(=O)(=O)N4CCOCC4)cc3)CC2=O)cc1 (stereo unspecified)	?	-1%	?	-8%	-61*
O=C(Nc1ccc(Cl)cc1)c1nc[nH]c1C(=O)Nc1ccccc1F	?	24%	15µM*	2%	-15
CC(C)N(Cc1nc(-c2ccccc2)no1)C(=O)C1CCCCC1	?	10%	?	-4%	9
CN1CCN(NC(=O)c2cccc(Br)c2)CC1	1%	18%	0%	-3%	22
Nc1ccc(NC(=O)c2cccc(C(=O)Nc3ccc(N)cc3Cl)c2)c(Cl)c1	18µM*	16µM*	16µM*	?	0
SMILES	TDP1 cell CPT	HT1080 IDH1KD tx	TDP1 cell noCPT	HT1080NT lethal	IL-1B inflam inh
Cc1ccc(S(=O)(=O)N(C(=O)c2ccncc2)c2ccc(OC(=O)c3ccncc3)cc2)cc1	?	-3%	?	-4%	?
O=C(N/N=C/c1cccnc1)c1cccc(Cl)c1	8%	22%	-12%	15%	1
C[C@@H](CN1C(=O)C(=O)NC[C@@H]1Cc1ccc(O)cc1)NC(=O)Cc1ccccc1	-12%	15%	-16%	14%	18
Cn1c(/C(C#N)=C(\O)c2cc(Cl)sc2Cl)nc2ccccc21	18µM*	-11%	?	2%	39
S=C(Nc1ccc(Nc2ccccc2)cc1)NC1CCCCCC1	23µM*	?	16µM*	?	-79*
CCNC(=S)NNC(=O)c1cc(-c2cccnc2)nc2ccccc12	3%	-2%	-26%	-5%	-2
CC(C)c1ccc(OC(=O)c2cc(-c3ccccc3)on2)cc1	8%	nt	18%	nt	nt
CCCOc1cccc(C2C(C(=O)c3ccc(C)o3)=C(O)C(=O)N2c2nc(C)c(C(C)=O)s2)c1 (stereo unspecified)	?	-1%	23µM*	4%	20
CCOC(=O)Cn1c(-c2cccs2)cc2cc(Cl)ccc21	-22%	nt	-28%	nt	nt
CC(/C=C1\SC(=S)N(NC(=O)c2ccc(O)cc2)C1=O)=C\c1ccccc1	-17%	4%	4%	-3%	-76*
c1cncc(-c2nc(NCC3COc4ccccc4O3)c3ccccc3n2)c1 (stereo unspecified)	18µM*	?	?	?	-78*
Cc1ccc(OCc2nnc(SCC(=O)Nc3cccc4ccccc34)n2-c2ccccc2)cc1	?	-19%	?	-22%	-26
N#Cc1cccc(S(=O)(=O)NCC(=O)OCC(=O)c2ccc[nH]2)c1	-15%	7%	-6%	0%	1
Cc1nn(Cc2ccccc2)c(C)c1NC(=O)c1cc(-c2ccco2)on1	?	1%	?	0%	6
COc1ccc(NC(=O)Cn2c(=O)n(-c3ccc(C)c(C)c3)c(=O)c3c(C)c(C)sc32)cc1	-28%	nt	-5%	nt	nt
Cc1ccc(CCSc2ccc(C(C)C)cc2)cn1	?	0%	26µM*	-1%	-59*
Cc1csc(NC(=O)c2sc3nc(-c4cccs4)ccc3c2N)n1	?	?	25µM*	-9%	-72*
CCOc1ccc(S(=O)(=O)NCCc2csc(-c3ccc(Cl)cc3)n2)cc1	6.5µM*	nt	5.8µM*	nt	nt
COc1cccc(CNC(=O)C(C(=O)NCc2cccc(OC)c2)c2ncc(C(F)(F)F)cc2Cl)c1	?	-22%	?	-5%	24
Cc1cccc(C)c1-n1nnnc1C(C)(C)N1CCN(N=O)CC1	21%	5%	-11%	10%	15
Cc1cccc(NC(=S)NC2CC3CCCC(C2)N3Cc2ccccc2)c1C (stereo unspecified)	16µM*	-3%	?	7%	-28
